Only some compounds are listed: those with a hit (about 1.2% of all), similar ones and a draw of the others.
EPAC2 ag: EPAC2 (human) agonism; Q8WZA2; EPAC2 activation, biochemical qHTS; response scale: 100% = 6.5 mM cAMP response; Potency, µM (top dose mostly 154 µM), for the others: top-dose activation, actives largely listed as activators; hit rate 0.079% among 360,000; AID 720711; note: nearly all actives have a fitted effect of over 50% in size
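Each well held 100 nM EPAC2, 250 nM RAP1B-BODIPY-GDP and 50 uM GDP. Fluorescence, read at 5-min intervals to 30 min, was referenced to a 6.5 mM cAMP positive control.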
EPAC1 agonist: activates human EPAC1 exchange factor | Potency, µM (titrated, usually from 154 µM), for inactives: top-dose activation, hits mostly activators | O95398 | hit rate 0.073% among 360,000 | EPAC1 agonist qHTS, biochemical assay; response scale: 100% = response to 6.5 mM cAMP; note: nearly all actives have a fitted effect of over 60% in size
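Normalized to 6.5 mM cAMP, activity reflects EPAC1-catalysed release of BODIPY-GDP from Rap1B, followed kinetically over 30 min at 480 nm excitation, 540 nm emission. Reaction contained 100 nM EPAC1, 250 nM Rap1B-BODIPY-GDP, 50 uM GDP.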
USP1-UAF1 inh: blocks the human USP1/UAF1 deubiquitinase complex | O94782 | recombinant USP1/UAF1, Ub-Rhodamine cleavage fluorescence | AID 743255 | hit rate 0.23% among 390,000 | Potency, µM (highest dose often 57.1 µM), for inactives: at the highest dose activity change, negative = inhibition, actives largely listed as inhibitors; note: % is set by controls: 0 for no effect and ±100 for the full control effect; nearly all actives have a fitted effect of over 60% in size
Target sequence (O94782 whole entry, looked up): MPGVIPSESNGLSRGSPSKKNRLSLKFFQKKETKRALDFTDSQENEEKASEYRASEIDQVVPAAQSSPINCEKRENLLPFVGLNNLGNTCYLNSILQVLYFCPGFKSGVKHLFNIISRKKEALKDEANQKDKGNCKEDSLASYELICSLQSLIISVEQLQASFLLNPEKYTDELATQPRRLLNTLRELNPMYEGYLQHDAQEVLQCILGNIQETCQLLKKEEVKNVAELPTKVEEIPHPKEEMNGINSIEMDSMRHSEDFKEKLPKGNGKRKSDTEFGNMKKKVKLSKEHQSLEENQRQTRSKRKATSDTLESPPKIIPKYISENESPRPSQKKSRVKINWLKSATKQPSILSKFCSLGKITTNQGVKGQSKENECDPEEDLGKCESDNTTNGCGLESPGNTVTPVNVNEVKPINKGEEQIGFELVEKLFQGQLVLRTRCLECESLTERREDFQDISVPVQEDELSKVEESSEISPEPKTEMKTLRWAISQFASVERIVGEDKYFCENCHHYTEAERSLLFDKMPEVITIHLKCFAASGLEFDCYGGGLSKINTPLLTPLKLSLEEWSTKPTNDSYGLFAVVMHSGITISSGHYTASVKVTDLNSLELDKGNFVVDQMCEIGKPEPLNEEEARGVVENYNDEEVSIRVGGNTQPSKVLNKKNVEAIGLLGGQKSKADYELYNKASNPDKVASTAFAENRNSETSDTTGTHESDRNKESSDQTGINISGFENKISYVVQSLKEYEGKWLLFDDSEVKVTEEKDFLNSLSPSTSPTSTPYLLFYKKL
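High-throughput fluorogenic screen: 1nM USP1/UAF1 complex, Ub-Rho substrate 150nM final, 50mM HEPES pH 7.8 with 0.5mM EDTA, 0.1 mg/ml BSA, 1mM TCEP and 0.01% Tween-20.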
EPAC1 antagonist: EPAC1 (human) antagonism; EPAC1 GEF assay, Rap1b-BODIPY-GDP exchange fluorescence; Potency, µM (doses to about 115 µM), for inactives: at the top dose activity change, negative = inhibition, usual class: inhibitors; O95398; AID 720709; hit rate 0.14% among 360,000;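 note: plate controls were vehicle for no effect and positive control for full effect; nearly all actives have a fitted effect of over 50% in size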
VDR inh: blocks the human vitamin D receptor; hit rate 0.93% among 400,000; P11473; Potency, µM, without a hit: max response, negative = inhibition, actives largely listed as inhibitors; AID 504847; VDR-SRC2-3 peptide fluorescence polarization, 2 h; note: % is set by controls: 0 for no effect and ±100 for the full control effect
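Two reagent solutions held at 4 deg C in the dark were dispensed, compounds pinned at 23 nl, and the mixture incubated 2 h at room temperature. Read-out: fluorescence polarization of VDR–SRC2-3 peptide binding.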
EPAC2 antagonist: EPAC2 (human) antagonism. Potency, µM (series often up to 114 µM), without a hit: at the highest dose activity, negative = inhibition, usual class: inhibitors. hit rate 0.18% among 360,000. Q8WZA2. EPAC2 GEF exchange of Rap1B-BODIPY-GDP, fluorescence; note: % is set by controls: 0 for no effect and ±100 for the full control effect; nearly all actives have a fitted effect of over 45% in size
The depositor's hits bear a star; ? = inconclusive; / = no result given; ! = a repeat was not active; [ ] = another dose, or the depositor's remark. Calls come from the whole dose curve; as a rule, active = well fitted curve in the direction sought with a large enough effect; inconclusive = small, poorly fitted or top-dose-only effect, or another doubt; inactive = no such curve, though single readings can be large; an effect the other way counts as inactive or inconclusive. Potency is the fitted concentration of half-maximal effect.

SMILES	EPAC2 ag	EPAC1 agonist	USP1-UAF1 inh	EPAC1 antagonist	VDR inh	EPAC2 antagonist
O=C(CCC1CCCN(C(=O)CC2=CCCCC2)C1)N1CCN(c2ccccn2)CC1 (stereo unspecified)	0%	3%	-12%	6%	79µM*	-2%
COc1ccc(C(=O)/C(=C/c2cccs2)c2nc3ccccc3o2)cc1	10%	11%	-15%	-9%	32µM*	6%
Cc1cccc(NC(=S)N/C(=N/S(=O)(=O)c2ccccc2)c2ccccc2)c1	-4%	5%	-1%	9%	89µM*!	-3%
Cc1nn(-c2ccccc2)c(OC(=O)C(C)C)c1Sc1ccc(Cl)cc1	/	/	0%	/	89µM*	/
CCCN1CCC(=O)N(C(CSc2ccc(OC)cc2)c2ccccc2)CC1 (stereo unspecified)	/	/	/	/	-21%	/
COC(=O)c1ccccc1NC1=C/C(=N\S(=O)(=O)c2ccc(C(=O)O)cc2)c2ccccc2C1=O	13%	6%	13µM*	40µM*	25µM*	?
FC(F)(F)c1ccccc1-c1nccc(-n2ccnc2)n1	/	/	/	/	45µM*	/
CN(C)c1ccc(/C=C2\SC(=O)N(CC(O)Cn3c4ccccc4c4ccccc43)C2=O)cc1 (stereo unspecified)	22%	?	13µM*	87%	-10%	46%
Cc1cc(=O)oc2cc(NC(=O)[C@H](CCCCN)NC(=O)[C@H](CC3CCCCC3)NC(=O)OCC3c4ccccc4-c4ccccc43)ccc12	/	/	/	/	43%	/
COc1ccc(S(=O)(=O)N2CCN(Cc3ccc4c(c3)OCO4)CC2)cc1OC	/	/	-11%	/	3%	/
Cc1cc(C)c(NC(=S)NCC2CCN(C(C)c3ccccc3)C2)c(C)c1 (stereo unspecified)	14%	10%	-19%	-3%	45µM*	2%
CCCCC/C=C\C/C=C\CCCCCCCC(=O)NCCc1ccc(O)c(O)c1	/	/	/	/	11%	/
S=C(NNC(=S)Nc1ccccc1)Nc1ccccc1	-3%	-7%	-23%	5%	71µM*	2%
COc1ccc(S(=O)(=O)N(CCO)c2ccccc2CN(C)CC=Cc2ccc(Cl)cc2)cc1	/	/	/	/	-19%	/
CSc1ccccc1C(=O)C1CCCN(C(=O)c2cncs2)C1 (stereo unspecified)	-4%	6%	-20%	1%	32µM*	0%
COc1ccc(C(=S)NC2CCCCC2)cc1	-16%	5%	-2%	-12%	89µM*	0%[57.1 µM]
CCOc1ccc(S(=O)(=O)Nc2cc(SCC(=O)O)c(O)c3ccccc23)cc1	11%	28%	25µM*	89µM*	18µM*	-4%
COc1ccc(/C=C2/SC(=S)N(Cc3ccccc3)C2=O)cc1O	11%	21%	-10%	-21%	13%	-1%
Cc1ccc(/C=C2\S/C(=N/S(=O)(=O)c3cccs3)NC2=O)cc1	-8%	-9%	?	40µM*	-25%	?
O=C(O)C1CCN(C(=O)c2ccccc2Cl)CC1	2%	2%	-15%	8%	2%	12%
Cn1c(SCC(=O)c2cc(Cl)c(Cl)s2)nnc1-c1ccco1	-3%	-7%	-7%	?	-22%	3%
N#C/C(=C/c1ccc(N2CCOCC2)o1)C(=O)Nc1ccccc1	100µM*	100µM*	25µM*	8%	17%	65%
O=C(CCN1CCCCC1)c1ccc2c(c1)OCCO2	1%	10%	-4%	10%	-78%	18%
Nc1c(C(=O)NC2CC2)sc2nc3c(c(-c4ccco4)c12)CC/C3=C/c1ccco1	11%	-5%	28µM*	?	-27%	27%
CC1=NN(c2ccc(F)cc2)C(=O)C1C(c1cccc(O)c1)c1c(C)[nH]n(-c2ccc(F)cc2)c1=O (stereo unspecified)	2%	-5%	?	-17%	-13%	10%
SMILES	EPAC2 ag	EPAC1 agonist	USP1-UAF1 inh	EPAC1 antagonist	VDR inh	EPAC2 antagonist
CSC1=NC(=O)/C(=C\c2cccc3ccccc23)S1	18%	3%	-8%	-10%	79µM*	-22%
CN(C)c1ccc(C=c2c3ccccc3n3c2cc(-c2ccccc2)[n+]3C)cc1	11%	16%	18µM*	-15%	-15%	-1%
CCOC(=O)N1CCc2c(sc3c2c(=O)n(-c2ccc(Cl)cc2)c(=O)n3CC(C)C)C1	/	/	-16%	/	-7%	/
CCN1C(=O)c2cccc3c(N)ccc(c23)C1=O	63µM*	100µM*	165%	68%	-11%	130%
COc1ccc(C2CC(=O)N3CN(C4CCCCC4)CSC3=C2C#N)cc1 (stereo unspecified)	/	/	?	/	45µM*	/
CCCn1c(=N)c(C(=O)NC2CCCCC2)cc2c(=O)n3cc(C)ccc3nc21	/	/	-24%	/	-15%	/
O=C1NC(=S)S/C1=C\c1coc2ccc(O)cc2c1=O	-5%	2%	-19%	56µM*	-11%	35µM*
Cc1ccc(C(=O)Nc2nc(-c3ccccn3)cs2)cc1S(=O)(=O)N1CCOCC1	2%	0%	?	3%	79µM*	0%
COc1ccc(-c2cc3c(nn2)-c2ccccc2C3=O)cc1	0%	-3%	-22%	15%	79µM*	6%
O=C(CSc1nc(-c2ccccc2)nc2c1Cc1ccccc1O2)N1CCCCC1	/	/	-21%	/	-10%	/
CCN(CC)S(=O)(=O)c1ccc(N2CCCCC2)c(NC(=O)/C(C#N)=C/c2ccc(OC)cc2)c1	-6%	-4%	-20%	-17%	-18%	-2%
COC(=O)C1C(=O)C(C(=O)/C=C/c2ccccc2)C(=O)CC1(C)C (stereo unspecified)	-4%	-6%	-5%	-27%	-3%	-5%
Oc1c(Br)cc(Br)cc1CNc1cccc2cccnc12	2%	15%	?	-26%	-22%	11µM*
Cc1ccc(C)c(-c2[nH]c3c(c2-c2c(-n4cccc4)n(C)c(=O)n(C)c2=O)c(=O)n(C)c(=O)n3C)c1	/	/	-8%	/	9%	/
CCOc1ccc(Nc2nc3cc(S(=O)(=O)N(CC)CC)ccc3o2)cc1	-2%	-12%	-18%	4%	79µM*	13%

Screening results: PubChem, National Center for Advancing Translational Sciences (NCATS)
